Assay results from PubChem BioAssay.
Activity calls are given as the source filed them. Unless noted, how the calls were made is not given here.

Columns and labels:
[1] = compound effects on lung adenocarcinoma cell viability – A549, calcein-AM fluorescence, 48 h, basal, profiling panel (AID 1162); settings: higher = more signal; further: test concentration not given here
[2] = compound effects on differentiated 3T3-L1 adipocyte viability – cell-based, 3T3-L1 adipocytes, calcein-AM fluorescence, 48 h, basal, profiling panel (AID 1163); settings: 3T3-L1 adipocytes viability, higher = more signal; further: test concentration not given here
[3] = compound effects on hepatocellular carcinoma cell viability – HepG2, calcein-AM fluorescence, 48 h, basal, profiling panel (AID 1164); settings: higher = more signal; further: test concentration not given here
[4] = compound effects on multiple myeloma cell viability – MM1S, calcein-AM fluorescence, 48 h, basal, profiling panel (AID 1165); settings: higher = more signal;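 further: viability of MM1S multiple myeloma cells under basal unstimulated conditions; test concentration not given here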
[5] = calcein-AM signal in unstimulated myeloma cells – cell-based, calcein-AM fluorescence, 48 h, PK04 Diversity Set, profiling panel (AID 1166); settings: RPMI8226 myeloma viability, higher = more signal;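 further: cells grown under basal conditions without added stimulus; test concentration not given here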
[6] = JC-1 mitochondrial signal, unstimulated HepG2 cells – cell-based, JC-1 fluorescence, 24 h, 100 nL compound, profiling panel (AID 1167); settings: HepG2 mitochondrial potential, higher = more signal; further: test concentration not given here
[7] = JC-1 mitochondrial signal, unstimulated adipocytes – cell-based, JC-1 fluorescence, 3T3-L1 adipocytes, 24 h, 100 nL compound, profiling panel (AID 1168); settings: JC-1 mitochondrial fluorescence, higher = more signal, called active from +8 up or from −8 down; further: test concentration not given here
[8] = JC-1 mitochondrial signal, unstimulated myeloma cells – cell-based, JC-1 fluorescence, RPMI8226, 24 h, 100 nL compound, profiling panel (AID 1169); settings: JC-1 mitochondrial potential fluorescence, higher = more signal; further: test concentration not given here
[9] = JC-1 mitochondrial signal, unstimulated MM1S myeloma – cell-based, JC-1 fluorescence, 24 h, 100 nL compound, profiling panel (AID 1170); settings: MM1S mitochondrial potential, higher = more signal; further: test concentration not given here
[10] = resazurin metabolic signal in A549 cells – cell-based, resazurin fluorescence, 24 h, PK04 Diversity Set, profiling panel (AID 1171); settings: A549 viability, higher = more signal, called active from +8 up or from −8 down; further: test concentration not given here
[11] = resazurin metabolic signal in HepG2 cells – cell-based, resazurin fluorescence, 24 h, PK04 Diversity Set, profiling panel (AID 1172); settings: HepG2 viability, higher = more signal; further: test concentration not given here
[12] = budding yeast growth changes without added modifier – OD600, strain BY4716, 24 h, basal condition, primary screen (AID 1173); settings: S. cerevisiae BY4716 growth, OD600, 24 h; higher = more signal, called active from +8 up or from −8 down
[13] = viability profiling in MM1S myeloma cells – cell-based, resazurin fluorescence, basal, 24 h, PK04 Diversity Set, profiling panel (AID 1174); settings: higher = more signal, called active from +8 up or from −8 down; further: test concentration not given here
[14] = target: Dihydroorotate dehydrogenase (quinone), mitochondrial (Plasmodium falciparum (isolate 3D7)) (UniProt Q08210); assay: inhibition of P. falciparum DHODH – biochemical, C-terminal His tag, absorbance 600 nm, primary screen (AID 1175); settings: PfDHODH enzyme, DCIP absorbance 600 nm; higher = more signal, called active from +8 up or from −8 down;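 further: recombinant parasite enzyme with a five histidine tag at its C terminus; test concentration not given here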
[15] = inhibition of PAO1 biofilm formation – strain PAO1, LB-PBS medium, absorbance 600 nm, primary screen (AID 1176); further: test concentration not given here; settings: P. aeruginosa PAO1 growth/biofilm, A600, 12 h; higher = more signal
[16] = growth modulation of vineyard yeast isolate – strain RM11-1a, OD600, basal, 24 h, primary screen (AID 1177);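 further: cultures grown under basal conditions with no added stressor; test concentration not given here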; settings: S. cerevisiae RM11-1a growth, OD600, 24 h; higher = more signal, called active from +8 up or from −8 down
[17] = growth of efflux-deficient E. coli DRC39 – strain DRC39, OD650, 24 h, E. coli filamentation inducers, primary screen (AID 1178);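 further: growth measured as culture turbidity by optical density at 650 nm; test concentration not given here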; settings: E. coli DRC39 acrAB, higher = more signal, called active from +8 up or from −8 down
[18] = growth of efflux-deficient E. coli DRC39 – strain DRC39, OD650, 48 h, E. coli filamentation inducers, primary screen (AID 1179);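 further: screen aims at cell division blockers that make cells filament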; settings: E. coli DRC39 delta-acrAB growth, higher = more signal, called active from +8 up or from −8 down
[19] = viability profiling in RPMI8226 myeloma cells – cell-based, resazurin fluorescence, basal, 24 h, PK04 Diversity Set, profiling panel (AID 1180); settings: higher = more signal;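 further: RPMI8826 multiple myeloma cell line at 5000 cells per well; test concentration not given here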
[20] = target: E3 ubiquitin-protein ligase XIAP (Homo sapiens) (UniProt P98170); assay: small molecules binding XIAP protein – biophysical, small-molecule microarray, fluorescence 635 nm, primary screen (AID 1181); settings: higher = more signal;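 further: score merges 667 nm emission and signal to noise over triplicate slides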
Chain of E3 ubiquitin-protein ligase XIAP (Homo sapiens) (P98170 whole entry, looked up): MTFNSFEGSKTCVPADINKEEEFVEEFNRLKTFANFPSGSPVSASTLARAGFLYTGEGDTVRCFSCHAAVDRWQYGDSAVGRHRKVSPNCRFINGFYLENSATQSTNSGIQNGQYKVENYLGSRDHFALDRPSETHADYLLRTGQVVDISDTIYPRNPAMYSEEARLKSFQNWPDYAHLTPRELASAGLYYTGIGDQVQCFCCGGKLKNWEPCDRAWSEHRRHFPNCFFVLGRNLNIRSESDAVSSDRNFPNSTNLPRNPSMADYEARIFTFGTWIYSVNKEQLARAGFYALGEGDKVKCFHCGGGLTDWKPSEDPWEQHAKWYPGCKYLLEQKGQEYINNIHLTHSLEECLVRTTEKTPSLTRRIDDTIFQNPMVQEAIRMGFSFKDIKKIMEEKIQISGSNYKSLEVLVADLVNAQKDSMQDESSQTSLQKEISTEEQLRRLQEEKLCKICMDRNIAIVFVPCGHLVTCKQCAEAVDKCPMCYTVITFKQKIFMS

Chain of Dihydroorotate dehydrogenase (quinone), mitochondrial (Plasmodium falciparum (isolate 3D7)) (Q08210 whole entry, looked up): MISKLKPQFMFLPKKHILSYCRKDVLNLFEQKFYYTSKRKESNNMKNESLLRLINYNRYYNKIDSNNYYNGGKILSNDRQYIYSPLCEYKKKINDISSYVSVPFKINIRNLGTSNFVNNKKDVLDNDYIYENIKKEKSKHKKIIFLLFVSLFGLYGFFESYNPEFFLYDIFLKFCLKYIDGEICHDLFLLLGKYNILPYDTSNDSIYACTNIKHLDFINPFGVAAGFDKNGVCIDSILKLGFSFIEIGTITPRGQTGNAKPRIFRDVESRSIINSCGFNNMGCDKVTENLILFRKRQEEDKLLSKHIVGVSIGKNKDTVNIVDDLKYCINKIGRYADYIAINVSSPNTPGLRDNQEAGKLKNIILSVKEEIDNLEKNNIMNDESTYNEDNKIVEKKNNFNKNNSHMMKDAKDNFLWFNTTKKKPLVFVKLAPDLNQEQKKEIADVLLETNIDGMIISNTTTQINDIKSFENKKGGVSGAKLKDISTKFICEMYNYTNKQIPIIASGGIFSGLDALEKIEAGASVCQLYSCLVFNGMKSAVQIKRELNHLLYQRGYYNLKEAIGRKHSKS

Row | Structure (SMILES) | z-score [1] | z-score [2] | z-score [3] | z-score [4] | z-score [5] | z-score [6] | z-score [7] | z-score [8] | z-score [9] | z-score [10] | z-score [11] | z-score [12] | z-score [13] | composite z-score [14] | z-score [15] | z-score [16] | z-score [17] | z-score [18] | z-score [19] | composite z-score [20]
1 | COc1ccc([Si](C)(C)[C@@H]2[C@@H](CCn3cc([C@H](O)c4ccccc4)nn3)O[C@]3(C(=O)N(C)c4ccccc43)[C@H]2C)cc1 | -0.536 | 1.27 | -1.01 | -2.69 | -3.85 | 0.988 | -0.42 (inactive) | -0.866 | -0.252 | -1.89 (inactive) | -1.46 | -0.397 (inactive) | -2.34 (inactive) | 0.283 (inactive) | 0.119 (inactive) | 1.04 (inactive) | -0.834 (inactive) | -1.33 (inactive) | -1.81 | -0.0272
2 | O=C1C[C@@](C(=O)O)(c2ccc([N+](=O)[O-])cc2)[C@@H](c2ccc(CO)cc2I)N1CC12CC3CC(CC(C3)C1)C2 | -1.27 | -1.05 | -4.72 | -3.8 | -4.35 | -2.54 | -1.28 (inactive) | -0.811 | -2.41 | -1.77 (inactive) | -1.79 | -4.78 (inactive) | -5.9 (inactive) | -1.49 (inactive) | 1.34 (inactive) | -0.326 (inactive) | -0.401 (inactive) | -0.0671 (inactive) | -6 | -0.17
3 | COCCOC(=O)N1C(=O)[C@@]2(c3ccccc31)[C@H](C(=O)N1CCCCCCC1)[C@H]1C(=O)O[C@H](c3ccccc3)[C@H](c3ccccc3)N1[C@@H]2c1ccccc1OCCO | -0.501 | 0.293 | 0.603 | -0.252 | -1.84 | -0.114 | -0.226 (inactive) | -1.1 | -1.04 | -0.467 (inactive) | -0.415 | 0.406 (inactive) | -0.89 (inactive) | -0.089 (inactive) | 3.81 (inactive) | 1.79 (inactive) | -0.38 (inactive) | 0.0795 (inactive) | -0.201 | 0.496
4 | CCOC(=O)C1=CC[C@@H](c2ccccc2)N(S(=O)(=O)c2ccc(C)cc2)[C@H]1c1ccc(C#N)cc1 | 0.423 | -0.574 | -0.178 | -0.306 | -0.973 | 0.51 | -1.12 (inactive) | 0.124 | -0.725 | 1.39 (inactive) | 0.162 | 1.5 (inactive) | -0.116 (inactive) | -0.0753 (inactive) | 0.381 (inactive) | -0.299 (inactive) | -0.604 (inactive) | -0.288 (inactive) | -1.4 | 0.0123
5 | C=CCOC(=O)[C@@H]1[C@H]2C(=O)O[C@H](c3ccccc3)[C@H](c3ccccc3)N2[C@H](c2ccc(OCCOC(=O)[C@H]3C[C@H]4C(=O)N[C@@H](CCCC[N+](C)(C)C)C(=O)N4[C@H]3c3cccc(OCCO)c3)cc2)[C@@]12C(=O)Nc1ccc(I)cc12 | -0.299 | 0.194 | -0.872 | -0.135 | 0.437 | -0.984 | 1.07 (inactive) | -0.742 | -1.24 | -0.166 (inactive) | -0.0059 | 1.68 (inactive) | -1.05 (inactive) | -0.483 (inactive) | 3.37 (inactive) | 1.12 (inactive) | -0.708 (inactive) | -1.23 (inactive) | -0.521 | 0.104
6 | Cc1ccc(S(=O)(=O)N2CC(C(=O)O)=CCC2c2ccccc2)cc1 (stereo not given) | -0.901 | 0.324 | -0.772 | -0.249 | -1.19 | -0.644 | -2.04 (inactive) | -0.25 | 1.53 | -0.717 (inactive) | -1.31 | 0.558 (inactive) | -2.27 (inactive) | 0.154 (inactive) | 0.12 (inactive) | 0.437 (inactive) | -1.28 (inactive) | -1.15 (inactive) | -0.931 | 0.155
7 | CC1CC/C=C\[C@H]2OC34C=CCN(c5ccc6ccccc6c5)C(=O)[C@H]3N(CCCCCO)C(=O)[C@@H]4C2C(=O)O1 (stereo not given in full) | 0.111 | 0.956 | 0.778 | 1.68 | -0.823 | -0.684 | -0.381 (inactive) | 1.1 | 0.401 | -0.292 (inactive) | -0.304 | -0.317 (inactive) | -0.634 (inactive) | -0.164 (inactive) | -0.484 (inactive) | -0.122 (inactive) | 0.11 (inactive) | 0.312 (inactive) | -0.0986 | -0.471
8 | C=CCCN(CC#C[C@H]1Oc2ccccc2S(=O)(=O)N2CCC[C@@H]12)S(=O)(=O)c1ccc(C)cc1 | 0.436 | -0.257 | -0.383 | -3.21 | -1.77 | 0.825 | -0.184 (inactive) | -0.972 | -1.5 | 0.967 (inactive) | -0.28 | -0.0024 (inactive) | -1.33 (inactive) | 0.711 (inactive) | 0.425 (inactive) | 1.62 (inactive) | 0.0069 (inactive) | -0.285 (inactive) | -1.55 | 0.0027
9 | C=CCC(OC(C)=O)[C@@H]1[C@@H](N(Cc2cc3ccccc3o2)C(=O)c2cccc3ccccc23)c2cc(OCCCO)ccc2N1C(=O)Cc1ccc2ccccc2c1 (stereo not given in full) | 0.206 | 0.753 | 0.381 | 0.791 | -1.08 | 2.07 | -0.858 (inactive) | 0.313 | -0.963 | -1.05 (inactive) | -0.902 | 0.272 (inactive) | -0.411 (inactive) | 0.449 (inactive) | -0.735 (inactive) | 0.481 (inactive) | -0.741 (inactive) | -0.973 (inactive) | -0.276 | -0.0703
